TrxR1 inh: qHTS Assay for Inhibitors of Mammalian Selenoprotein Thioredoxin Reductase 1 (TrxR1): qHTS. Thioredoxin reductase 1, cytoplasmic (Rattus norvegicus), O89049. recombinant rTrxR1, NADPH fluorescence consumption, selenite substrate. Potency, µM (titrated, usually from 114 µM), hits mostly inhibitors. hit rate 1% among 390,000; also: nearly all actives have a fitted effect of over 65% in size
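Rat TrxR1 (90 nM in the dispensed reagent) was pre-reduced with 400 uM NADPH for 5 min at room temperature, then incubated with compound for 15 min. After 400 uM selenite was added, NADPH fluorescence (Ex 340/Em 450 nm) was followed for 8 min.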
TrxR1 substrate: qHTS Assay for Substrates of Mammalian Selenoprotein Thioredoxin Reductase 1 (TrxR1): qHTS; purified TrxR1 substrate turnover, NADPH consumption readout; Potency, µM (titrated, usually from 114 µM); hit rate 0.01% among 390,000; AID 588456, 2011; also: nearly all actives have a fitted effect of over 50% in size
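Rat TrxR1, dispensed at 90 nM, was prereduced with 400 uM NADPH (final) for 5 min at ~22 deg C, then incubated with compound 15 min before 400 uM selenite. A first-read NADPH fluorescence drop versus no-compound background flagged substrates.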
PKM2 activator: qHTS Assay for Activators of Human Muscle isoform 2 Pyruvate Kinase; AID 1631, 2009; hit rate 0.34% among 260,000; purified PKM2, Kinase-Glo ATP luminescence, activation; response scale: 0% is enzyme alone, no compound; Potency, µM (series often up to 57.5 µM), most hits filed as activators; Pyruvate kinase PKM (Homo sapiens), P14618; also: nearly all actives have a fitted effect of over 55% in size
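Purified hPK-M2 (>95% pure) converted ADP (0.1 mM final) to ATP with 0.5 mM PEP in 50 mM imidazole pH7.2, KCl, MgCl2, Tween 20, BSA; 1 h at room temperature. ATP detected by Kinase-Glo luminescence.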
LDHA block: qHTS assay for inhibitors of human lactate dehydrogenase; purified LDHA, NADH/diaphorase-resazurin fluorescence; active compounds read low; hit rate 0.15% among 480,000; L-lactate dehydrogenase A chain (Homo sapiens), P00338; activity change, % (values are at about 110 or 230 µM); in the data active = activity change below about -30%; inconclusive = mostly about -25% to -30%
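Human LDH5 at 2 nM final in Tris HCl pH 7.4 with 0.06 mM NADH and 0.2 mM pyruvate, reacted 5 minutes at room temperature. Remaining NADH coupled via diaphorase/resazurin; resorufin fluorescence read at 0 and 20 minutes, normalized to enzyme-free and DMSO wells.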
mIDH1 inhibitor: qHTS for Inhibitors of mutant isocitrate dehydrogenase 1 (IDH1): qHTS; Isocitrate dehydrogenase [NADP] cytoplasmic (Homo sapiens), O75874; hit rate 0.093% among 390,000; IDH1-R132H enzyme, NADPH consumption, diaphorase/resazurin fluorescence; Potency, µM (top dose mostly 76.6 µM), usual class: inhibitors; also: nearly all actives have a fitted effect of over 65% in size
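IDH1-R132H (0.5 ug/mL) preincubated 30 min with compound, then NADPH (0.016 mM) and alpha-KG (2 mM) added; 80 min at RT, pH 7.5. Remaining NADPH coupled via diaphorase/resazurin to fluorescence (540/590 nm); concentration-response curves normalized to no-enzyme control.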
GLS inhibitor: qHTS for Inhibitors of Glutaminase (GLS) | Potency, µM (top dose mostly 45.5 µM), hits mostly inhibitors | hit rate 0.21% among 410,000 | Glutaminase kidney isoform, mitochondrial (Homo sapiens), O94925 | GLS enzymatic activity, qHTS titration
Target sequence (O94925 whole entry, looked up, canonical isoform): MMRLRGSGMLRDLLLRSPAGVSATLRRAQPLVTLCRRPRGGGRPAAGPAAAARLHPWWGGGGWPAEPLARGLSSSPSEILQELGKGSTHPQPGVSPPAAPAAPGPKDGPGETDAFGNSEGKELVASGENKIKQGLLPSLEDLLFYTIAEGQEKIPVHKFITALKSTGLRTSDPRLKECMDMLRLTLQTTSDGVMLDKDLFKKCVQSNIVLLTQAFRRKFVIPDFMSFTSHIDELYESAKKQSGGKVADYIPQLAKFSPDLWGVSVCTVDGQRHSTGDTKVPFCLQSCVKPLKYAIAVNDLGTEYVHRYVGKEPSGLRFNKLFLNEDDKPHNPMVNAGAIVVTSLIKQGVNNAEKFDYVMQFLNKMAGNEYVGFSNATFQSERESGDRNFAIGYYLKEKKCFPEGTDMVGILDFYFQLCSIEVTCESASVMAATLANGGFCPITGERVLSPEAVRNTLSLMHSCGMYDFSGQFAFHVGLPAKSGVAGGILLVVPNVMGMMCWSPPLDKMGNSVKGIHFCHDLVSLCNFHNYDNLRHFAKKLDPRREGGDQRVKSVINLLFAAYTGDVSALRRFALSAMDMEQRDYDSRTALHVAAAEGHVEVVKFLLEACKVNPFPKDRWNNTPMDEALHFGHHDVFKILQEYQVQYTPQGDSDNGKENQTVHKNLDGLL
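Human kidney-isoform GLS in 45 mM KH2PO4 pH 8.2, 0.02% Tween-20, with compound, started with 1mM L-Glutamine (added stock). Glutamate oxidase/HRP/Amplex red coupled fluorescence read at start and after 30 min at RT.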
A number is an active result; – = inactive; ? = inconclusive; · = no result given; [ ] = dose if it differs, or a comment. An excerpt weighted towards active compounds, which were near 1.4% of everything screened. Unless noted, calls follow the shape of the dose curve; as a rule, active = well fitted curve in the direction sought with a large enough effect; inconclusive = small, poorly fitted or top-dose-only effect, or another doubt; inactive = no such curve, though single readings can be large; an effect the other way counts as inactive or inconclusive.

SMILES	TrxR1 inh	TrxR1 substrate	PKM2 activator	LDHA block	mIDH1 inhibitor	GLS inhibitor
Cc1ccc(/C=C2/SC(=O)NC2=S)o1	56µM	–	–	–	–	–
CC(=O)OCCCNc1cc(Sc2ccc(Cl)cc2)c2nonc2c1[N+](=O)[O-]	3.2µM	–	–	–	–	–
O=C(NC(=S)Nc1cccc2c(O)cccc12)c1ccco1	–	–	–	–	–	–
COc1ccc(-c2nc(C#N)c(NCc3ccc4c(c3)OCO4)o2)cc1	·	·	·	–	·	·
CC(=O)c1cccc(NC(=O)C23CC4CC(CC(C4)C2)C3)c1	·	·	·	–	·	·
CN(C)S(=O)(=O)c1cccc(-n2sc3ccccc3c2=O)c1	–	–	2.8µM	-43	–	?
c1coc(-c2nc3ccccc3nc2-c2ccco2)c1	?	–	?	–	–	?
CCn1c(C)c(C)c2cc(C(=O)NCCc3ccco3)ccc21	–	–	28µM	–	–	–
O=C(O)c1cccc(N2C(=O)CCC2=O)c1	·	·	–	·	·	·
O=C(O)C1=CC(=C(c2ccc(O)c(C(=O)O)c2)c2ccc(O)c(C(=O)O)c2)C=CC1=O	?	–	·	-74.7	·	·
CC(=O)N(C1CC(C)C(C#N)(C#N)C1(C#N)C#N)N(C)C (stereo not given)	1.6µM	–	?	–	–	–
Cc1ccc(C2CC(=O)Nc3c2c(C)nn3-c2ccc3nncn3n2)cc1C (stereo not given)	·	·	·	–	·	·
CC(C)NC(=O)NCc1c(-n2cccc2)sc2c1CCN(C)C2	·	·	·	–	·	·
O=C(CCc1ncc(-c2ccccc2)o1)NCc1ccc(C(=O)N2CCCC2)cc1	·	·	·	–	·	·
CCOC(=O)c1c(C)c(-c2ccccc2)n(CC(=O)Nc2ccc(OC)cc2OC)c1C	·	·	·	–	·	·
O=c1c2ccccc2sn1-c1cccc(Cl)c1	·	·	·	–	–	7.9µM
O=c1cc(COc2ccc(-c3ccccc3)cc2Cl)nc2sccn12	·	·	·	–	·	·
CNc1oc(-c2cc(S(=O)(=O)N(C)C)c(C)o2)nc1C#N	·	·	·	–	·	·
CCOc1ccc(CC(=O)NC2CC(C)(C)N(C)C(C)(C)C2)cc1OCC	–	–	·	–	–	–
Cc1ccc(N(Cc2ccco2)C(=O)CCc2ncc(-c3c(F)cccc3F)o2)cc1	·	·	·	–	·	·
Cc1[nH]c(I)c(C)c1C=O	·	·	·	–	·	·
COc1ccc(C(C)(C)C)cc1NC(=O)c1[nH]c(C)c(C(C)=O)c1C	–	–	17.8µM	–	–	–
COc1ccccc1Nc1nnc(-c2cc3cccc(OC)c3oc2=O)s1	·	·	·	–	·	·
CC(C)CN(CCCNC(=O)CN1C(=O)COc2ccc(S(=O)(=O)N3CCCC3)cc21)CC(C)C	–	–	–	–	–	–
Cc1cc(Cl)ccc1OCc1n[nH]c(=S)n1C	·	·	·	–	·	·
SMILES	TrxR1 inh	TrxR1 substrate	PKM2 activator	LDHA block	mIDH1 inhibitor	GLS inhibitor
O=S(=O)(NC(=S)NC1CCCCC1)c1ccccc1	3.2µM	–	–	–	–	–
CCOC(=O)c1c(SCCN2CCCC2)n(-c2ccccc2)c(=S)n(-c2ccccc2)c1=O	31.6µM	–	·	–	–	–
COc1ccc(/C=C2\N=C(C)OC2=O)cc1OC	39.8µM	–	·	–	–	–
Cc1ccsc1C1NC(=O)c2c(sc3c2CCCC3)N1 (stereo not given)	44.7µM	–	–	–	–	–
CCC(=O)OCCNc1cc(SCCC(=O)OC)c2nonc2c1[N+](=O)[O-]	8.9µM	–	–	–	–	–
Cc1cccc(C)c1NC(=S)NCCc1ccc(O)c(O)c1	?	–	28µM	–	–	4µM
O=C(CCN1CCCCCC1)Nc1ccc2c(c1)OCCO2	–	–	–	–	–	–
CCOC(=O)Cc1csc(NC(=O)NC2(C(F)(F)F)Oc3ccccc3O2)n1	11.2µM	–	–	–	–	?
Cc1ccc(C(=O)C(=O)O)cc1	·	·	·	–	·	·
CN(C)c1ccc(NC2=C(Cl)C(=O)c3ccccc3C2=O)cc1	2.8µM	–	–	–	–	–
O=[N+]([O-])c1cccc(C2Nc3cccc4cccc(c34)N2)c1	50µM	–	–	–	–	–
Cc1ccc(C(CNC(=O)c2ccc(NC(=O)OC(C)(C)C)cc2)N2CCOCC2)o1 (stereo not given)	·	·	·	-34	·	·
COc1cc2c(cc1OC)C(C)N(C(=O)c1cc3c(=O)oc4ccc(C)cc4c3s1)CC2 (stereo not given)	79.4µM	–	–	–	–	–
CC(NC(=O)C(Cc1ccccc1)NC(=O)OC(C)(C)C)c1ccc(O)cc1 (stereo not given)	·	·	·	–	·	·
COc1ccccc1C(=O)NNc1ncc(C)s1	–	–	–[11.5 µM]	–	–	6.3µM
Oc1ccc(Cl)cc1/C=N/c1nccs1	?	–	–	–	–	–
CC(NC(=O)c1ccoc1)C(=O)Nc1cccnc1N1CCCCC1 (stereo not given)	·	·	·	–	·	·
CC1CCCC(NC(=O)COC(=O)/C=C/c2ccc([N+](=O)[O-])cc2)C1C (stereo not given)	–	–	·	–	–	–
O=c1[nH]c(=O)n(CCOc2ccc(Cl)cc2)cc1Br	–	–	–	–	–	–
CC(C(=O)O)N1C(=O)/C(=C/C=C/c2ccco2)SC1=S (stereo not given)	14.1µM	–	–	–	–	3.98µM
Cc1c(-c2ccnc3cc(C(=O)O)nn23)cnn1C	–	–	–	–	–	7.9µM
O=C(/C=C/c1ccccc1Cl)c1cccnc1	7.1µM	–	–	–	–	–
COc1ccc(C(C)=O)cc1COC(=O)c1cc(C)oc1C	10µM	–	–	–	–	–
Cc1cc(C)c(C)c(S(=O)(=O)ON2C(=O)c3ccccc3C2=O)c1C	1.3µM	–	–	–	–	–
COc1ccc(N2C(=O)c3ccccc3NC2c2cnn(-c3ccccc3)n2)c(OC)c1 (stereo not given)	·	·	·	–	·	·
Cc1cc(O)c(C(c2ccccc2)N2CCN(c3ccc(F)cc3)CC2)c(=O)n1Cc1ccco1 (stereo not given)	10µM	–	·	–	–	–
O=[N+]([O-])c1ccc(/C=C2\CCC(C3=CCCC3)=C2N2CCOCC2)cc1	40µM	–	–	–	–	–
CN(CCO)c1nc2c(c(=O)n(Cc3ccc(Cl)cc3)c(=O)n2C)n1C	–	–	·	–	–	8.9µM

Screening data (PubChem BioAssay)
